Bioassay records: PubChem, several laboratories
AHR act = activates the human aryl hydrocarbon receptor; AHR-responsive luciferase reporter cells, luminescence; P35869; activation, % at 5 µM; 320,000 compounds, 2.5% hits; in the data active means activation above about 47%;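 further: 0% = vehicle wells and 100% = reference agonist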
Mot1-301 SUMO = inhibitors of SUMOylation pathway: yeast Mot1-301 growth rescue; S. cerevisiae Mot1-301 growth rescue, ATP luminescence, 38.5C; percent above DMSO median, 100 means doubled; growth rescue, % at 18.8 µM; 320,000 compounds, 1% hits; AID 2716;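 active means every valid replicate shows activation above 250% relative to neutral control wells; inactive means the rest, any valid replicate at or below 250%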;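 further: OY570 slx delta 5 strain wells were the positive control but not used for scaling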
Bfl-1 A1 inh = inhibitors of the anti-apoptotic protein A1, read as caspase activation | MEF A1-2A-BIM cells, Caspase-Glo 3/7 luminescence, 3 h; percent of clofoctol response, vehicle zero | caspase activation, % (test concentration not listed) | 330,000 compounds, 0.066% hits | AID 2462;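 active means over half of replicate activation scores above 10%, or exactly half above 10 with the replicate mean above 10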
VLA-4 inh = inhibition in a human VLA-4 binding assay. P13612. VLA-4 expressing cells, ligand binding flow cytometry. inhibition, % (about 7 µM as worked out from the volumes in the protocol). 330,000 compounds, 0.2% hits; in the data active means inhibition above about 50%
Target sequence (P13612 whole entry, looked up): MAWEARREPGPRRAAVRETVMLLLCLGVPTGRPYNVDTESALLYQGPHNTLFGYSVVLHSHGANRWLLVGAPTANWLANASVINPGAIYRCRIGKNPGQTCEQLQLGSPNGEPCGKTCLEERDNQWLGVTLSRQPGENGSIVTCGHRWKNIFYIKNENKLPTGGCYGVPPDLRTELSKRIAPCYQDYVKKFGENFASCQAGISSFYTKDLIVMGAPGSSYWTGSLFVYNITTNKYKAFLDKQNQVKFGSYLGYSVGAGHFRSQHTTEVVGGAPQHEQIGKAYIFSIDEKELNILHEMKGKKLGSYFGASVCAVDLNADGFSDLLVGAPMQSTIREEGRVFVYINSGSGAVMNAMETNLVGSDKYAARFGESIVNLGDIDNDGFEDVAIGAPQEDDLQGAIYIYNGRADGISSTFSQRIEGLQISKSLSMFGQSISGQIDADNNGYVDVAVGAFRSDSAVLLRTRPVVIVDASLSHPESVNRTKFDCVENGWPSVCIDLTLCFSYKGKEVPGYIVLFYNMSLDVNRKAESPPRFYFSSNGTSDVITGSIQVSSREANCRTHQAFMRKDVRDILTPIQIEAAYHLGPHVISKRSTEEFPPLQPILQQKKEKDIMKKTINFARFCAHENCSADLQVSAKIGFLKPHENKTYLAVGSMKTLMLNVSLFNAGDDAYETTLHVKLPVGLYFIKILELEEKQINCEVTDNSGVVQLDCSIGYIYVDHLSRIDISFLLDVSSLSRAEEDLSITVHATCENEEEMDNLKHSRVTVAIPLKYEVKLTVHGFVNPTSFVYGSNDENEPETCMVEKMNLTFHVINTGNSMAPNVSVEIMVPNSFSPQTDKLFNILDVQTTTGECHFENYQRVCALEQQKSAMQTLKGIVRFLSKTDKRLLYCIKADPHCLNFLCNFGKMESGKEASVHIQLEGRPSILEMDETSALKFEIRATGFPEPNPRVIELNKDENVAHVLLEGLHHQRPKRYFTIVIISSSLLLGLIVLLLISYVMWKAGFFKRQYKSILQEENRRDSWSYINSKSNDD
ALR inh = blocks human ALR sulfhydryl oxidase activity; P55789; purified ALR, DTT oxidation, H2O2 HRP-luminol luminescence; inhibition, % (test concentration not listed); 290,000 compounds, 3.8% hits;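 active means mean replicate inhibition above about 79%, with every replicate also reaching it, limit read from the data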
Efflux pump mplx = antifungal efflux pump inhibition, Nile Red retention; S. cerevisiae Candida pump triplex; inhibition, % at 10 µM; 330,000 compounds, 0.44% hits;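 active means plate passing quality check with inhibition over a set limit, or well fluorescence over plate mean plus 4 SD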;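 further: Nile Red retained in pooled yeast measured as flow cytometry median fluorescence; 0% = buffer negative control and 100% = Enniatin B positive control; higher means more Nile Red kept so more efflux inhibition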
Yeast Mot1 SUMO = inhibits SUMO pathway, affecting Mot1-301 yeast growth | growth activity, percent, % at 42 µM | shares compounds with Mot1-301 SUMO | AID 493004 | S. cerevisiae Mot1-301 galactose growth, ATP luminescence, 24 h; -100 = growth of slx-deleted rescue strain | 2,300 tested, under 10 active;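 active means Signal drops as the depositor expects, and the fitted half-maximal dose is no more than ten times the top valid tested dose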;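 further: more negative values mean stronger growth rescue toward the control strain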
The depositor's hits bear a star; i = inactive; ? = inconclusive; · = no result shown; + = active, no number; ! = not confirmed by another sample. Hits are enriched below; roughly 7.2% of the tested compounds scored in any of these assays.

SMILES	AHR act	Mot1-301 SUMO	Bfl-1 A1 inh	VLA-4 inh	ALR inh	Efflux pump mplx	Yeast Mot1 SUMO
COc1cc(CNc2ccc3[nH]c(=O)[nH]c3c2)ccc1OCc1ccccc1Cl	1.2	18.4	-0.5	11.7	-55.2	0.4	·
CN/C(=C/[N+](=O)[O-])NCCSCc1ccc(CN(C)C)o1	-2.2	860.2*!	1.0	5.8	·	0.0	0.0
S=c1[nH]nc(-c2ccco2)n1-c1ccc(Br)cc1	-1.9	531.6*	0.0	-7.4	73.7	0.2	0.5
CCN1CSC(=S)N(Cc2ccc(OC)cc2)C1	-0.2	+	-0.8	2.1	11.8	-0.2	-0.5
CC1=C(C(=O)OCCOc2ccccc2)C(c2ccsc2)NC(=O)N1C (stereo not given)	6.4	·	-0.6	-3.6	-11.9	-0.1	·
CC1Cc2ccccc2N1C(=O)Cn1c(=O)cc(O)c2ccccc21 (stereo not given)	10.6	636.2*	0.0	5.8	-12.2	0.2	0.1
CC1=CS(=O)(=O)CC1SC(=S)N(C)C1CCS(=O)(=O)C1 (stereo not given)	2.3	-10.9	0.0	-251.0	1.7	-0.1	·
O=C(CC1(CC2=NS(=O)(=O)c3ccccc3N2)CCCC1)NCCc1ccccc1	3.6	614.0*	0.8	-0.8	3.0	0.2	-0.2
O=C(NNC(=S)NC(=O)c1ccccc1[N+](=O)[O-])c1ccccc1[N+](=O)[O-]	1.1	136.3	-0.1	-35.0	-2.0	0.0	·
COc1ccc(N2CCN(C(=O)CN(Cc3ccc(Cl)cc3)S(C)(=O)=O)CC2)cc1	-0.2	-19.7	-1.1	-1.4	30.0	-0.1	·
CN(CCNC(=O)C1CCN(S(=O)(=O)c2cnc[nH]2)CC1)Cc1ccccc1	-0.3	8.8	0.2	-1.0	14.0	0.0	·
CC1=C(C#N)C(Nc2ccc(C)cn2)(C(F)(F)F)C(=O)N1 (stereo not given)	-0.6	-8.1	0.8	6.3	1.0	0.0	·
CCc1cc(/C(Cc2ccccn2)=N\O)c(O)cc1O	1.1	485.9*	0.2	-3.2	67.4	-0.2	-0.1
CCCCn1c(N)c(N(CC(C)C)C(=O)CSCC(=O)Nc2cccc(C)c2)c(=O)[nH]c1=O	1.2	366.3*	0.0	11.7	-9.9	0.3	-0.1
Cc1ccccc1NC(=O)COC(=O)C1C2CC3OC(=O)C1C3C2 (stereo not given)	0.3	473.9*	0.9	10.2	-0.9	-0.1	0.5
Cc1ccc(C(=O)O)cc1[N+](=O)[O-]	-1.4	364.9*	0.2	11.6	-8.8	-0.1	-1.4
CCOC(=O)c1ccccc1NC(=O)CSc1ccc(-c2ccccn2)nn1	-0.5	782.9*	1.9	-0.2	0.4	0.2	0.1
O=C(N/N=C/c1sc(=O)[nH]c1-[n+]1ccccc1)c1ccccc1[O-]	2.9	49.2	0.3	-11.8	4.0	0.0	·
Nc1[nH]n2c(=O)c3c(nc2c1N=Nc1ccccc1)CCCC3	11.0	17.5	0.0	9.1	7.2	0.2	·
OC(c1ccccc1)(C1CCCCC1)C(CN1CCOCC1)c1ccccc1 (stereo not given)	1.2	459.8*	0.7	-11.2	-2.9	0.0	-0.5
COc1ccccc1NC(=S)NNC(=O)c1cc(C)nn1C	-0.3	-6.6	-0.7	-23.3	?	0.1	·
Cc1nccn1CC(O)COc1ccc(Cl)cc1Cl (stereo not given)	-1.5	9.8	0.4	20.1	1.9	0.0	·
CCOC(=O)C1CCN(CC(O)COCc2ccccc2)CC1 (stereo not given)	0.3	554.3*	0.0	18.7	1.8	0.4	-0.3
CC(NC(=O)CN1C(=O)NC(c2ccccc2)(c2ccccc2)C1=O)c1cccs1 (stereo not given)	1.0	-0.4	0.0	24.4	·	0.3	·
CCn1c(=O)cc(SCC(=O)NCc2ccco2)c2ccccc21	3.9	-9.1	0.8	10.6	4.3	0.0	·
O=[N+]([O-])c1cccc(-c2nc3ccc([N+](=O)[O-])cc3[nH]2)c1	5.1	359.0*	-4.8	-2.2	-5.6	0.1	0.7
N#C/C(=C/c1ccccc1[N+](=O)[O-])c1nnc2n1CCCCC2	-0.7	-1.5	1.4	-5.8	-8.7	0.0	·
